PubChem BioAssay (Tox21)
Where “and” joins values, the source holds several entries; their conditions need not be identical. Equal values may be shown once. Records with an inconclusive call do not appear. Where a call stands in place of a potency, no number is given. Calls of active or inactive are those of the source. Calls follow the shape of the dose curve; as a rule, active = well fitted activation curve with a large enough effect in the repeat runs; inconclusive = weak or mixed curves; inactive = flat fitted curve, though single readings scatter.

Experiment: A CellTox Green Cytotoxicity Assay to monitor cytotoxicity in HepG2 cells - 32 hour (AID 1224883); also: nearly all actives have a fitted effect of over 50% in size
Details: CellTox Green fluorescence; series mostly up to 76.8 µM
Source text: National Center for Advancing Translational Sciences [NCATS]
NIH Chemical Genomics Center [NCGC]
U.S. Environmental Protection Agency [EPA]
National Institutes of Environmental Health Sciences [NIEHS]
National Toxicology Program [NTP]
Cell-based models are critical for drug discovery. Determining the natural cytotoxic effects resulting from test compounds is an essential research activity. A CellTox Green Cytotoxicity Assay to monitor cytotoxicity in real time of continues cell culture during 40 hours of the compound treatment was used to screen Tox21 10K library compounds in HepG2 cells. CellTox Green Cytotoxicity Assay is a nonlytic, homogeneous, biofluorescent method to measure cytotoxicity in cell culture after experimental manipulation. The assay system uses a proprietary asymmetric cyanine dye that is excluded from viable cells but preferentially stains the dead cell's DNA. […] Viable cells produce no appreciable increases in fluorescence. Therefore, the fluorescence signal produced by the binding interaction with dead cell DNA is proportional to cytotoxicity.
The mixture of HepG2 cell suspension and reagents were dispensed at 600cells/6 ul/well in 1536-well tissue culture treated black solid bottom plates using a Multidrop dispenser. After the assay plates were incubated at a 37 C/5% CO2 incubator for 5 hours, 23 nL of compounds dissolved in DMSO, positive and negative controls was transferred to the assay plate by a pintool work station. The plates were incubated at 37 C for 40 hours. The fluorescence intensity were measured at 0h, 8h, 16h, 24h, 32h and 40h time points using ViewLux plate reader during compound treatment.
Potency is read from the fitted curve at half-maximal effect.

**Q.** Which Potency does the source give for `CCCCCCCCCCCCCC[P+](CCCCCC)(CCCCCC)CCCCCC` (tested in a mixture with another compound) here?
**A.** The Potency was 24.6 µM (active).

**Q.** For `Oc1ccc(I)cc1`, which Potency is on record?
**A.** The Potency was “inactive”.

**Q.** For `CN(C)C(=S)S`, which Potency is on record?
**A.** The Potency was 17.7 µM (active) and 5.45 µM (active) and 11 µM (active).

**Q.** For `C=COCCCl`, which Potency is on record?
**A.** The Potency was “inactive”.

**Q.** With `CS(=O)(=O)c1ccc(C(=O)C2C(=O)CCCC2=O)c([N+](=O)[O-])c1` as the compound, how does the Potency read?
**A.** Its Potency is 44.4 µM (active).

**Q.** For `c1ccc2c(c1)[nH]c1cnccc12`, which Potency is on record?
**A.** Its Potency is “inactive”.

**Q.** Which Potency does the source give for `Cc1c(Cl)c(=O)oc2cc(OP(=O)(OCCCl)OCCCl)ccc12` here?
**A.** The Potency was “inactive”.

**Q.** For `Oc1c(Cl)c(Cl)cc(Cl)c1Cl`, which Potency is on record?
**A.** Its Potency is “inactive”.

**Q.** Which Potency does the source give for `C=CC(=O)N(C)C` here?
**A.** The Potency was “inactive”.

**Q.** With `Nc1ccc([N+](=O)[O-])cc1Cl` as the compound, how does the Potency read?
**A.** Its Potency is “inactive”.

**Q.** For `CC(=O)c1ccc(-c2ccccc2)cc1`, which Potency is on record?
**A.** The Potency was “inactive”.

**Q.** Which Potency does the source give for `C=CC(=O)OCC(COC(=O)C=C)(COC(=O)C=C)COC(=O)C=C` here?
**A.** The Potency was 38.9 µM (active).

**Q.** With `CN(C)[C@@H]1C(=O)C(C(N)=O)=C(O)[C@@]2(O)C(=O)C3=C(O)c4c(O)ccc(Cl)c4[C@@](C)(O)[C@H]3C[C@@H]12` as the compound, how does the Potency read?
**A.** The Potency was “inactive”.

**Q.** For `CCOP(=S)(OCC)SCS(=O)(=O)CC`, which Potency is on record?
**A.** Its Potency is “inactive”.

**Q.** Which Potency does the source give for `C[C@]12CC[C@H]3[C@@H](CCC4=CC(=O)CC[C@@]43C)[C@@H]1CC[C@@H]2O` here?
**A.** Its Potency is “inactive”.

**Q.** Which Potency does the source give for `OC(c1ccc(Cl)cc1)(c1ccc(Cl)cc1)C(Cl)(Cl)Cl` here?
**A.** Its Potency is “inactive”.

**Q.** Which Potency does the source give for `O=C(CCl)C(Cl)Cl` here?
**A.** The Potency was 55.5 µM (active).

**Q.** Which Potency does the source give for `Clc1ccc(Oc2ccccc2)cc1` here?
**A.** The Potency was “inactive”.

**Q.** For `CCCCCCCCCCBr`, which Potency is on record?
**A.** The Potency was “inactive”.

**Q.** For `SCc1ccco1`, which Potency is on record?
**A.** The Potency was “inactive”.

**Q.** With `C[C@]12Cc3nonc3C[C@@H]1CC[C@@H]1[C@@H]2CC[C@@]2(C)[C@H]1CC[C@]2(C)O` as the compound, how does the Potency read?
**A.** Its Potency is “inactive”.

**Q.** For `c1ccc2c(c1)OCC(C1=NCCN1)O2` (stereo not given), which Potency is on record?
**A.** The Potency was “inactive”.

**Q.** For `CCCCCCCCCBr`, which Potency is on record?
**A.** Its Potency is “inactive”.

**Q.** With `C[C@@H]1O[C@@H](O[C@@H]2C=C3CC[C@@H]4[C@H](CC[C@]5(C)[C@@H](c6ccc(=O)oc6)CC[C@]45O)[C@@]3(C)CC2)[C@H](O)[C@H](O)[C@H]1O` as the compound, how does the Potency read?
**A.** The Potency was “inactive”.

**Q.** With `BrCBr` as the compound, how does the Potency read?
**A.** The Potency was “inactive”.

**Q.** With `CCCSP(=O)(OCC)SCCC` as the compound, how does the Potency read?
**A.** Its Potency is “inactive”.

**Q.** For `CCCN(CCC)c1c([N+](=O)[O-])cc(S(N)(=O)=O)cc1[N+](=O)[O-]`, which Potency is on record?
**A.** The Potency was 26.2 µM (active).

**Q.** With `NNC(=O)c1ccccc1` as the compound, how does the Potency read?
**A.** Its Potency is “inactive”.

**Q.** Which Potency does the source give for `[Cl][Sn]([c]1ccccc1)([c]1ccccc1)[c]1ccccc1` here?
**A.** The Potency was 2.61 µM (active).

**Q.** Which Potency does the source give for `CC1(C)[C@H](C(=O)O[C@H](C#N)c2cccc(Oc3ccccc3)c2)[C@@H]1/C=C(\Cl)C(F)(F)F` here?
**A.** Its Potency is “inactive”.

**Q.** For `Cc1cc(C)cc(OP(=O)(Oc2cc(C)cc(C)c2)Oc2cc(C)cc(C)c2)c1`, which Potency is on record?
**A.** Its Potency is “inactive”.

**Q.** Which Potency does the source give for `c1cc[c]([Sb]([c]2ccccc2)[c]2ccccc2)cc1` here?
**A.** The Potency was “inactive”.

**Q.** For `N#CSCSC#N`, which Potency is on record?
**A.** Its Potency is 39.8 µM (active) and 17.2 µM (active).

**Q.** With `Cc1ccc(CCl)cc1` as the compound, how does the Potency read?
**A.** The Potency was “inactive”.

**Q.** With `S=C=Nc1cccc2ccccc12` as the compound, how does the Potency read?
**A.** The Potency was “inactive”.

**Q.** For `N#C/C=C/C#N`, which Potency is on record?
**A.** Its Potency is “inactive”.

**Q.** Which Potency does the source give for `CC(C)OS(C)(=O)=O` here?
**A.** Its Potency is “inactive”.

**Q.** For `Clc1ccc(C(c2ccccc2Cl)C(Cl)(Cl)Cl)cc1` (stereo not given), which Potency is on record?
**A.** Its Potency is “inactive”.

**Q.** With `N#CC(Cl)Cl` as the compound, how does the Potency read?
**A.** The Potency was “inactive”.

**Q.** With `Cc1cccc(OP(=O)(Oc2cccc(C)c2)Oc2cccc(C)c2)c1` as the compound, how does the Potency read?
**A.** Its Potency is “inactive”.
